# Assay results from PubChem BioAssay.
# “And” between values parts separate entries of the source, which are not always exact repeats. Identical values can stand only once. Results filed as inconclusive are left out. The source made the active and inactive calls. Unless noted, the rule behind the calls is not given here.
# What was measured:
# [1] = test system: Aerobactin synthetase IucA (Klebsiella pneumoniae); experiment: inhibition of K. pneumoniae IucA enzyme – biochemical, Tocris library, absorbance (AID 1345561); conditions: purified IucA enzyme assay, absorbance (OD) read-out; stronger effect = lower value;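 tested at 8 µM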;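 note: 100% = enzyme without compound and 0% = no enzyme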
# [2] = viability loss with induced miR-34 in A549 – imaging, A549 dox-inducible miR-34, nuclei and caspase counts, primary screen (AID 1347080;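 active = compounds whose cell count with miR-34 switched on is under 0.7 times the count with it off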); conditions: A549 miR-34 inducible, Hoechst nuclei count, 48 h
# [3] = chitosan synthesis blockers in C. neoformans – flow cytometry, Cibacron Brilliant Red staining (AID 1347148); conditions: Cryptococcus neoformans chitosan, stronger effect = lower value; at 10 µM unless noted;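 note: compound exposure lasted three days at 37 degrees C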
# [4] = galactose survival enhancers in mitochondrial complex I cybrids – cell-based, galactose medium, ATP luminescence, primary screen (AID 1645843;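 active = z-score of at least 1.8 in each of two replicates, scored against plate mean and spread of sample wells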;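 note: positive z means more ATP and so rescue of galactose-driven cybrid death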); conditions: complex I mutant cybrid cells, 72 h, stronger effect = higher value
# [5] = compounds altering viability of human ES cells (AID 493140); conditions: human embryonic stem cell survival screen; stronger effect = higher value;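 note: cells exposed to compounds for four days before counting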
# [6] = P. berghei load reduction in hepatocytes – cell-based, HepG2, luciferase luminescence, HepG2 viability, primary screen (AID 624349; in the data active = parasite load remaining mostly below about 12%, no sharp cut-off; inactive = mostly above about 10%;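 note: 100% = mean of DMSO negative control wells on the same plate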); conditions: P. berghei liver stage in HepG2, luciferase luminescence, concentration not given here; parasite load remaining: stronger effect = lower value; viability: measured here: HepG2 viability without parasites
# [7] = MELAS cybrid and Rieske KO viability enhancers – cell-based, MELAS cybrids, Rieske KO mouse fibroblasts, CellTiter-Glo, primary screen (AID 1508586;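 active = mean z-score across replicates of 1.96 or higher in either the MELAS or the Rieske mutant cell line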;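 note: z relative to plate mean and SD of compound and empty wells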); conditions: low glucose
# [8] = viability loss in pontine glioma line – cell-based, JHH-DIPG-1, MIPE4.0, CellTiter-Glo, qHTS, dose response (AID 1347062; cut-off not given, nearly all actives have AC50 up to about 27 µM); conditions: JHH-DIPG-1 viability, CellTiter-Glo ATP luminescence
# [9] = viability loss in pontine glioma line – cell-based, SU-DIPG-IV, MIPE4.0, CellTiter-Glo, qHTS, dose response (AID 1347063; cut-off not given, nearly all actives have AC50 up to about 30 µM;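 note: compound exposure lasted 48 hours before the viability readout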); conditions: CellTiter-Glo ATP luminescence
# [10] = growth inhibition of DIPG cells – cell-based, MIPE4.0 library, CellTiter-Glo luminescence, qHTS (AID 1347066; cut-off not given, nearly all actives have AC50 up to about 30 µM;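 note: cells exposed to compound for 48 hours before readout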); conditions: SU-DIPG-VI viability, CellTiter-Glo ATP luminescence
# [11] = molecular target: ATP-dependent translocase ABCB1 (Homo sapiens) (UniProt P08183); experiment: P-glycoprotein substrate transport blockade – cell-based (AID 377; in the data active = fluorescence slope change above about 50%); conditions: MDR1-expressing cells, fluorescent substrate accumulation slope; stronger effect = higher value; concentration not given here
# [12] = compounds altering circadian rhythm period length – cell-based, LOPAC library, luminescence reporter (AID 2774); conditions: circadian reporter cells, at 7 µM, actives lie on both sides;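 note: values are relative to mean of DMSO wells on each plate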
# [13] = test system: Aerobactin synthetase IucA (Klebsiella pneumoniae, hypervirulent); experiment: biochemical IucA inhibition screen of LOPAC library by absorbance (AID 1346212); conditions: IucA enzyme assay, absorbance (OD) readout; stronger effect = lower value;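 tested at 8 µM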;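 note: 100% = no compound wells and 0% = no enzyme wells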
# [14] = test system: Hepatitis C virus NS3 helicase; experiment: blockers of NS3h binding to ssDNA – biochemical, fluorescence polarization, LOPAC1280 library, primary screen (AID 687035; in the data active = inhibition above about 37%); conditions: Purified HCV NS3 helicase, Cy5-dT15 ssDNA binding fluorescence polarization; stronger effect = higher value; concentration not given here
# [15] = compounds altering Cy5-DNA-NS3h complex signal – biochemical, LOPAC1280, artefact control for HCV NS3 helicase inhibitor project (AID 687037); conditions: Cy5-DNA-NS3h complex fluorescence interference counterscreen
# [16] = blockers of cellular phospholipid synthesis – cell-based, LOPAC library, screen 4, primary screen (AID 1347384); conditions: animal cells, phospholipid biosynthesis inhibition screen; at 10 µM
# [17] = measured here: relative caspase fold change +Dox/-Dox
# [18] = measured here: total cells with miR-34 induction, stronger effect = lower value
# [19] = measured here: total cells without miR-34 induction
# [20] = stronger effect = lower value, cell number ratio, induced over uninduced
# [21] = MELAS cybrid survival, CellTiter-Glo 48 h, stronger effect = higher value
# [22] = Rieske KO mouse fibroblast survival, CellTiter-Glo 72 h
# Sequence of ATP-dependent translocase ABCB1 (Homo sapiens) (P08183 whole entry, looked up): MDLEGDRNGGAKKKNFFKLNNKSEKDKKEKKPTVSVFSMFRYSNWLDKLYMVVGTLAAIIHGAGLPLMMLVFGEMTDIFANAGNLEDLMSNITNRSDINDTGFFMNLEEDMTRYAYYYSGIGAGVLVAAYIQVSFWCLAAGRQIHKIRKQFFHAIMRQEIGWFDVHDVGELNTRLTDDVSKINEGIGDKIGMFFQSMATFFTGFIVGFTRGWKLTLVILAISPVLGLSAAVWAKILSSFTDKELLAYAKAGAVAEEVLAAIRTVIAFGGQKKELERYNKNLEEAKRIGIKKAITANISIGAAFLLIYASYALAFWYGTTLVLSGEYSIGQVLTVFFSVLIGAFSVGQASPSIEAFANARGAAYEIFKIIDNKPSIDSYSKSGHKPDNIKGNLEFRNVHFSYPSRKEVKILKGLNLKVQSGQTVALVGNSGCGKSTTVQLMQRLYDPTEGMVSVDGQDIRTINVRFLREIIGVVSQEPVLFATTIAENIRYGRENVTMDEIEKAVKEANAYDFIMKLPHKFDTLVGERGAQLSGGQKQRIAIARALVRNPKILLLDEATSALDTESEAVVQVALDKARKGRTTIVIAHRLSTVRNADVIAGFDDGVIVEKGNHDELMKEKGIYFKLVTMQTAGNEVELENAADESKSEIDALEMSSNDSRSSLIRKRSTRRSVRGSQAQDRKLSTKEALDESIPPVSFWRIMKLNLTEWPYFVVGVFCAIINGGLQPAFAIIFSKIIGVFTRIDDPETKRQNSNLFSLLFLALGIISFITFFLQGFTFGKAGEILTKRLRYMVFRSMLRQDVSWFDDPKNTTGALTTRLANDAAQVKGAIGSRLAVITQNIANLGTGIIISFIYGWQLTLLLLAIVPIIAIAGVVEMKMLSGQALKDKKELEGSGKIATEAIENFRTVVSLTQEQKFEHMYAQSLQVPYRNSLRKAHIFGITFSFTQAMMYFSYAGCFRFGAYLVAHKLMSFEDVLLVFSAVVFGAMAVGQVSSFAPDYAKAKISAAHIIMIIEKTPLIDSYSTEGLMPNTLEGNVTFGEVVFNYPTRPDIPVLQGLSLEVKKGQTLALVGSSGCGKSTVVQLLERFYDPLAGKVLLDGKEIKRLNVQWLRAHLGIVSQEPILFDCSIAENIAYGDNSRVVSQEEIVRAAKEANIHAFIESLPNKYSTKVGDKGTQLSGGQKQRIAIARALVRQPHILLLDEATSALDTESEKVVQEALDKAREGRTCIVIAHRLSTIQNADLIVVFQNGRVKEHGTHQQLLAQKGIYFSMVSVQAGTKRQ
structure (smiles),measurement,setting,value
CC(C)(c1ccc(OCC2CO2)cc1)c1ccc(OCC2CO2)cc1 (centres undefined),remaining activity,[1],110% (inactive)
same,fold change,[2]; stronger effect = lower value,0.903 (inactive) and 0.927 (inactive) and 0.945 (inactive)
same,fold change,[2]; [17],1.23 and 0.827 and 0.981
same,cell count,[2]; [18],5020 and 5510 and 8910
same,cell count,[2]; [19],5560 and 5950 and 9430
same,fold fluorescence,[3],8.02 [at 146.9 µM] (inactive)
same,z-score,[4],-0.925 (inactive)
CCc1cccc(CC)c1NC1=NCCN1,remaining activity,[1],115% (inactive)
same,fold change,[2]; [20],0.952 (inactive)
same,fold change,[2]; [17],1.79
same,cell count,[2]; [18],8430
same,cell count,[2]; [19],8850
same,z-score,[4],-0.02 (inactive)
C[C@@]12N[C@@H](Cc3ccccc31)c1ccccc12,survival,[5],4.17 (inactive)
same,parasite load remaining,[6],76.1% (inactive)
same,viability,[6],94%
same,remaining activity,[1],98.4% (inactive)
same,fold change,[2]; stronger effect = lower value,0.9 (inactive) and 1.01 (inactive) and 0.896 (inactive)
same,fold change,[2]; [17],1.15 and 0.684 and 0.656
same,cell count,[2]; [18],9800 and 8290 and 9030
same,cell count,[2]; [19],10900 and 8240 and 10100
same,z-score,[7]; [21],-0.404 (inactive) and 0.719 (inactive)
same,z-score,[7]; [22],-0.00785 and -0.0901
same,z-score,[4],0.79 (inactive)
CC(=O)N(C)c1cccc(-c2ccnc3c(C(=O)c4cccs4)cnn23)c1,remaining activity,[1],110% (inactive)
same,outcome,[8],inactive
same,outcome,[9],inactive
same,outcome,[10],inactive
same,fold change,[2]; stronger effect = lower value,0.919 (inactive)
same,fold change,[2]; [17],1.18
same,cell count,[2]; [18],6530
same,cell count,[2]; [19],7110
same,z-score,[4],2.35 (active)
CN1C2CCC1CC(OC(c1ccc(F)cc1)c1ccc(F)cc1)C2 (centres undefined),remaining activity,[1],99.4% (inactive)
same,fold change,[2]; [20],1.03 (inactive)
same,fold change,[2]; [17],1.19
same,cell count,[2]; [18],7710
same,cell count,[2]; [19],7460
same,z-score,[4],-0.46 (inactive)
CC(C)[C@@]1(NC(=O)[C@@H]2C[C@@H]3c4cccc5[nH]cc(c45)C[C@H]3N(C)C2)O[C@@]2(O)[C@@H]3CCCN3C(=O)[C@H](Cc3ccccc3)N2C1=O,fluorescence slope change,[11],195% (active)
same,period change,[12],0.005 h (inactive)
same,survival,[5],11.8 (inactive)
same,parasite load remaining,[6],54.5% (inactive) and 64.8% (inactive) and 17.1% (inactive)
same,viability,[6],93% and 73.6% and 61.5%
same,remaining activity,[1],88.2% (inactive)
same,remaining activity,[13],120% (inactive)
same,fold change,[2]; stronger effect = lower value,0.784 (inactive) and 0.954 (inactive) and 0.887 (inactive)
same,fold change,[2]; [17],1.05 and 0.961 and 0.856
same,cell count,[2]; [18],6690 and 7710 and 8510
same,cell count,[2]; [19],8530 and 8070 and 9590
same,z-score,[7]; [21],-0.553 (inactive)
same,z-score,[7]; [22],0.653
same,z-score,[4],-0.045 (inactive) and 0.13 (inactive)
NC(C(=O)O)c1cc(=O)[nH]o1 (centres undefined),period change,[12],0.025 h (inactive)
same,inhibition,[14],-1% (inactive)
same,fluorescence ratio (interference),[15],0.9 (inactive)
same,remaining activity,[1],105% (inactive)
same,fold change,[2]; stronger effect = lower value,1.08 (inactive) and 0.946 (inactive)
same,fold change,[2]; [17],1.44 and 1.4
same,cell count,[2]; [18],10500 and 9700
same,cell count,[2]; [19],9770 and 10300
same,outcome,[16],inactive
same,z-score,[4],0.635 (inactive) and 0.185 (inactive)
CCC(Oc1ccc(Cl)cc1)C(=O)OC1CC2CCC(C1)N2C (centres undefined),remaining activity,[1],88.1% (inactive)
same,fold change,[2]; [20],0.91 (inactive)
same,fold change,[2]; [17],1.03
same,cell count,[2]; [18],8430
same,cell count,[2]; [19],9270
same,z-score,[4],-0.285 (inactive)
CCCCCOc1c(OC)ccc2cc(C(=O)NCc3ccc4c(c3)OCO4)c(=O)[nH]c12,remaining activity,[1],107% (inactive)
same,fold change,[2]; [20],1.04 (inactive)
same,fold change,[2]; [17],1.43
same,cell count,[2]; [18],5450
same,cell count,[2]; [19],5260
same,z-score,[4],0.125 (inactive)
CCCN(CCC)C1CCc2cccc(O)c2C1 (centres undefined),period change,[12],-0.07 h (inactive)
same,inhibition,[14],2% (inactive)
same,fluorescence ratio (interference),[15],1 (inactive)
same,remaining activity,[1],106% (inactive)
same,fold change,[2]; stronger effect = lower value,0.975 (inactive) and 0.957 (inactive)
same,fold change,[2]; [17],0.862 and 0.742
same,cell count,[2]; [18],10400 and 8490
same,cell count,[2]; [19],10700 and 8870
same,outcome,[16],inactive
same,z-score,[4],0.025 (inactive) and -0.42 (inactive)
C[N+]1(C)CCc2cc3c(cc2[C@H]1[C@@H]1OC(=O)c2c1ccc1c2OCO1)OCO3,period change,[12],-0.02 h (inactive)
same,inhibition,[14],-3% (inactive)
same,fluorescence ratio (interference),[15],1 (inactive)
same,remaining activity,[1],123% (inactive) and 114% (inactive)
same,remaining activity,[13],119% (inactive)
C=CCN1CC[C@]23c4c5ccc(O)c4O[C@H]2/C(=N/NC(=O)c2ccccc2)CC[C@@]3(O)[C@H]1C5,period change,[12],0.215 h (inactive)
same,remaining activity,[1],115% (inactive)
same,remaining activity,[13],116% (inactive)
same,fold change,[2]; stronger effect = lower value,0.994 (inactive)
same,fold change,[2]; [17],0.667
same,cell count,[2]; [18],9120
same,cell count,[2]; [19],9170
same,z-score,[4],-0.33 (inactive)
CC(C)n1cnc2c(C(=O)N[C@H]3CN4CCC3CC4)cc(Cl)cc21,remaining activity,[1],102% (inactive)
same,fold change,[2]; [20],0.928 (inactive)
same,fold change,[2]; [17],0.88
same,cell count,[2]; [18],8010
same,cell count,[2]; [19],8630
same,z-score,[4],2.03 (inactive)
NCC(CS(=O)(=O)O)c1ccc(Cl)cc1 (centres undefined),remaining activity,[1],108% (inactive)
same,fold change,[2]; [20],0.961 (inactive)
same,fold change,[2]; [17],1.04
same,cell count,[2]; [18],9200
same,cell count,[2]; [19],9570
same,z-score,[4],0.475 (inactive)
Cc1[nH]cnc1CCN,remaining activity,[1],109% (inactive)
same,fold change,[2]; [20],0.956 (inactive)
same,fold change,[2]; [17],1.94
same,cell count,[2]; [18],10000
same,cell count,[2]; [19],10500
same,z-score,[4],0.125 (inactive)
C[N+]1(C)CCC(OC(=O)C(c2ccccc2)c2ccccc2)CC1,period change,[12],0.03 h (inactive)
same,inhibition,[14],-2% (inactive)
same,fluorescence ratio (interference),[15],1.1 (inactive)
same,remaining activity,[1],93.9% (inactive)
same,remaining activity,[13],107% (inactive)
same,fold change,[2]; stronger effect = lower value,0.984 (inactive) and 0.955 (inactive)
same,fold change,[2]; [17],1.12 and 0.994
same,cell count,[2]; [18],9760 and 8710
same,cell count,[2]; [19],9910 and 9120
same,z-score,[4],0.275 (inactive) and 1.67 (inactive)
COc1ccc(-n2nc(C(F)(F)F)cc2-c2ccc(Cl)cc2)cc1,period change,[12],0.125 h (inactive)
same,remaining activity,[1],119% (inactive)
same,remaining activity,[13],109% (inactive)
same,fold change,[2]; [20],0.91 (inactive)
same,fold change,[2]; [17],0.729
same,cell count,[2]; [18],7020
same,cell count,[2]; [19],7710
same,z-score,[4],-0.695 (inactive)
